Our source for the activation values is PubChem BioAssay AID504408 (Broad Institute, 2011).

Hit rate of the full screen: of about 300,000 compounds, about 5,200 (1.7%) were called active. The sample as a whole holds a higher share of actives than the screen did. A number with no mark means an inactive call.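 Rule for the calls: active = mean replicate activation of at least 50% with a set share of replicates each reaching 50%; inconclusive = only one of those two conditions met; inactive = mean below 50% and too few replicates reaching it.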

This assay can be described thus: HSF-1 response element luciferase induction – NIH3T3-HGL cells, MG132 stress, luminescence, single point, primary screen (AID 504408).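 Note: 0% = median of the neutral control wells and 100% = twice that signal.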 Particulars: NIH3T3-HGL HSF-1 luciferase reporter, MG132, 8 h; at 9 µM; stronger effect = higher value; 100% = twice DMSO control signal. Background: In a reporter assay the amount or activity of a reporter protein is the signal.
As for `CC1CCN(C(=O)c2cccc(S(=O)(=O)N3CCCc4ccccc43)c2)CC1`, the activation was 9.01%.
`CSc1ncc(Sc2ccccc2)c(C(=O)O)n1`: the activation was 21.8%.
Consider `Clc1ccc(Nc2ccc3ccccc3n2)cc1`, for which the activation was 5.69%.
In the case of `O=C1CCCCC1Sc1ccc(Cl)cc1[N+](=O)[O-]` (centres undefined), the activation was 8.24%.
Turning to `O=C(Nn1c(SCc2ccc([N+](=O)[O-])cc2)nc2ccccc2c1=O)c1ccc(F)cc1`, the activation was 51.9% (active).
Take `O=[N+]([O-])C(=c1ccc2c(c1)N1C3=C(CCCC3)CC3CCCCC31N=2)[N+](=O)[O-]` (centres undefined): the activation is 74.2% (active).
For `O=C(c1ccccc1F)N1CCN(S(=O)(=O)c2ccc(Br)cc2)CC1` the value was -5.95%; for `CCOC(=O)COc1ccc([N+](=O)[O-])cc1`, 9.19%; for `Nc1ccccc1/C=N\N=C/c1ccccc1N`, 1.94%.
For `N#CC1(NC(=O)COC(=O)Cc2n[nH]c(=O)c3ccccc23)CCCCC1` the value was 3.96%.
For `COC(=O)N/N=C/c1c[n+]([O-])c2ccccc2[n+]1[O-]` the value was 0.846%; for `CCOC(=O)C/C(C)=N\Nc1ccc([N+](=O)[O-])cc1[N+](=O)[O-]`, 1.63%; for `CC1(C)CC(N2CCN(C(c3ccccc3)c3ccccc3)CC2)=CC(=[N+]2CCCCC2)C1`, 59.1% (active).
In the case of `CCCCn1c(N)c(N(CCOC)C(=O)CSCC(=O)Nc2cccc(C)c2)c(=O)[nH]c1=O`, the activation is 1.06%.
`Cc1ccc(S(=O)(=O)Nc2nc3ccccc3s2)cc1[N+](=O)[O-]`: the activation was 9.23%.
For `COCCCNC(=O)/C=C/c1ccc(OCc2c(F)cccc2Cl)cc1` the value was 0.816%; for `Cn1cccc1C(=O)NNC(=O)COc1ccc(Br)cc1`, 1.2%; for `CCN(CC(=O)Nc1c(F)cccc1F)C(=O)c1ccc(Sc2nncn2C)c([N+](=O)[O-])c1`, -3.26%.
For `Oc1c(C(c2ccccn2)N2CCOCC2)ccc2cccnc12` (centres undefined) the value was 73.3% (active); for `COc1cccc(CNC(=O)C(=O)NCCC2CCCCN2S(=O)(=O)c2ccc(C)cc2)c1` (centres undefined), -8.41%; for `COc1cc(NS(=O)(=O)c2ccc3ccccc3c2)c2ncccc2c1`, -10.7%.
For `Cc1ccc(NC(=S)NC(=O)/C=C/c2ccc(Cl)cc2)cc1` the value was 8.91%; for `Brc1ccc2nc(N3CCCC3)sc2c1`, 68.3% (active).
Take `Cc1nn(C)c(C)c1NS(=O)(=O)c1ccc(OC(F)(F)F)cc1`: the activation was 0.0449%.
For `Cc1ccc(S(=O)(=O)n2cccc2CO)cc1` the value was 3.66%.
For `CC(C)C(=O)OCC(=O)Nc1ccc2c(c1)CCC2` the value was 41.4%.
Consider `O=C(c1cc(COc2c(F)cccc2F)on1)N1CCSCC1`, for which the activation was 13.6%.
As for `COc1ccc(NS(=O)(=O)c2ccc(C)c(C(=O)NNC(=O)c3csc(N4CCOCC4)n3)c2)cc1`, the activation was 4.38%.
For `COc1ccc(N2CCN(C(=O)c3ccc4c(Cl)c5c(nc4c3)CCCC5)CC2)cc1` the value was -1.04%; for `O=C(Cc1nc2ccccc2[nH]c1=O)c1ccc(Cl)cc1`, 74.3% (active); for `Cc1ccc(C(=O)OCC(=O)N2CC(C)CC(C)C2)cc1S(=O)(=O)N1CCCCC1` (centres undefined), 1.62%.
Consider `CCOC(=O)c1cc(C(C)C)sc1NC(=O)COC(=O)c1nccnc1N`, for which the activation is -14.3%.
For `COc1ccc(NC(=O)c2cc(-c3ccc(C)cc3)on2)cc1` the value was -4.41%.
For `Cc1nc2ccccc2cc1C(=O)N/N=C/c1ccc([N+](=O)[O-])cc1` the value was 10.7%; for `Nc1cc(N)nc(SCc2ccc(Cl)cc2)n1`, -15.7%.
For `Cc1ccc(CC2S/C(=C(/C#N)C(=O)N3CCOCC3)N(c3ccccc3)C2=O)cc1` (centres undefined) the value was 19.9%.
On to `CCN(C(=O)CSc1ncnc2c1cnn2-c1ccccc1)C1CCS(=O)(=O)C1` (centres undefined), for which the activation was -4.69%.
For `Cc1ccc(-c2csc(-c3cc(C)on3)n2)cc1` the value was 28.5%; for `CC1CN(C(=O)c2cc(COc3c(F)cccc3F)on2)CCN1C` (centres undefined), 52.1% (active).
Regarding `O=C(Nc1ncccc1O)c1ccc(C(=O)c2ccccc2)cc1`, the activation is -2.58%.
For `Cc1ccc(-c2csc(NC(=O)Cn3[nH]c(=O)c4ccccc4c3=O)n2)cc1` the value was -17.7%; for `CC(C)c1cc(CN2CCOCC2)cc(C(C)C)c1O`, 4.46%.
For `CCOc1ccc(NS(=O)(=O)c2ccc(C(=O)NC3CCN(Cc4ccccc4)CC3)cc2)cc1` the value was -18.5%.
Take `Cc1c(C(=O)OCC(=O)N2CCCC2=O)oc2ccccc12`: the activation is 16.8%.
For `N#Cc1ccc(-c2ccc(Cl)cc2)nc1Oc1ccc(F)cc1` the value was 82.1% (active).
With `COc1cccc(C(=O)NCCS(=O)(=O)NCC2CCCO2)c1` (centres undefined), the activation is -6.64%.
For `Cc1ccc(C)c(C(C)NC(=O)C2CCCO2)c1` (centres undefined) the value was 2.29%; for `Cc1c(C(=O)NCc2ccccc2)cnn1-c1ccccc1`, 2.05%; for `CCOC(=O)C1=C(c2ccccc2)NC(=O)NC1c1cc(OCC)c(O)c([N+](=O)[O-])c1` (centres undefined), 29.6%.
As to `CCOC(=O)C1=C(c2ccc(OC)cc2)C(=O)c2ccccc2C1=O`, the activation was 82.9% (active).
For `CCCCn1c(N)c(N(CCOC)C(=O)c2sc3ccccc3c2Cl)c(=O)[nH]c1=O` the value was 1.82%; for `CCOc1ccc(NC(=O)CN(C)C(=O)c2c(C)noc2C)cc1OCC`, 8.14%; for `Cc1ccc(-n2ncc3c(=O)[nH]cnc32)c(C)c1`, -3.73%.
Consider `O=C(CSc1nc2nccnc2c(=O)n1Cc1cccs1)Nc1ccccc1F`, for which the activation was 77.1% (active).
For `O=C(O)CCCCc1nc2ccccc2s1` the value was 13%; for `c1cnc(N2CCN(c3ccc4ccccc4n3)CC2)nc1`, 53.3% (active).
For `CCN(CC)CCn1c2c(c(SCC(=O)Nc3ccc(C(C)C)cc3)nc1=O)CCC2` the value was 8.29%.
For `O=C(COc1cccc2c1CCNC2=O)NC1CCCCC1` the value was -2.8%; for `CCC(=O)Nc1ccc2c(c1)nc(CCN1CCN(c3ccccn3)CC1)n2C`, 27.9%; for `Cc1cccc(N2C(=O)SC(N(CC(=O)O)c3cccc(C)c3)C2=O)c1` (centres undefined), 17.2%.
As to `O=C(CSc1ccccn1)N1CCN(S(=O)(=O)c2ccc(Cl)cc2)CC1`, the activation is 9.98%.
For `CSc1ccc(S(=O)(=O)NCC(=O)OCC(=O)NC2(C#N)CCCCC2)cc1[N+](=O)[O-]` the value was 1.77%; for `COc1ccc(C2CC(c3cccs3)=NN2C(=O)CCC(=O)O)cc1OC` (centres undefined), -17.8%; for `COc1ccc(C2CC(c3cccs3)=NN2c2nc(C)c(C(C)=O)s2)cc1OC` (centres undefined), 149% (active).
For `O=C(OCC(=O)N1CCCC1=O)c1cc(S(=O)(=O)N2CCOCC2)ccc1Cl` the value was -4.42%; for `CCOc1ccc(CCNC(=O)COC(=O)c2ccc(F)c(S(=O)(=O)N3CCOCC3)c2)cc1OCC`, -9.54%.
For `C=CCNC(=O)C1CC2c3ccccc3C1c1ccccc12` (centres undefined) the value was 0.377%.
Take `Cc1ccc(C(=O)C(C)OC(=O)Cc2n[nH]c(=O)c3ccccc23)cc1C` (centres undefined): the activation is -0.0365%.
Turning to `CCOC(=O)c1ccc(Nc2cc3ccccc3c(=O)[nH]2)cc1`, the activation is -14.6%.
`O=C(O)CC1=C(Nc2ccccc2)C(=O)N(c2ccccc2)C1c1ccc(Cl)cc1` (centres undefined): the activation was 65.5% (active).
Turning to `CCCCn1c(N)c(N(CCOC)C(=O)c2cccc(OCc3ccccc3)c2)c(=O)[nH]c1=O`, the activation is -6.35%.
For the molecule `O=C(CCNC(=O)c1ccc(Br)cc1)Nc1cccc(S(=O)(=O)N2CCCCC2)c1`, the activation is 23.3%.
For `COCCOC(=O)C1=C(C)N=c2s/c(=C\c3cccs3)c(=O)n2C1c1cccs1` (centres undefined) the value was 20%.
For the molecule `COc1ccc(Cl)cc1C=CC=Nc1ccc(S(N)(=O)=O)cc1`, the activation was -18.4%.
For `Cc1cccn2c(=O)nc(SCC(=O)NCc3ccccc3Cl)nc12` the value was 0.293%; for `Brc1ccccc1C1N=C(c2ccccc2)NO1` (centres undefined), 9.38%; for `Cc1ccc(C(=O)/C=C/Nc2ccc(S(=O)(=O)Nc3onc(C)c3C)cc2)cc1`, 2.18%.
For `CCC(C)c1ccccc1N1CC(C(=O)N2CCN(S(=O)(=O)c3ccc(F)cc3)CC2)CC1=O` (centres undefined) the value was 7.61%; for `Cc1ccc(NC(=S)Nc2ncccc2C)c(C)c1`, 56.7% (active); for `N#CC1(NC(=O)COC(=O)CSc2ccc(F)cc2)CCCCC1`, 0.517%.
For `Cc1ccnc(NC(=O)c2ccoc2C)c1` the value was 17.6%; for `CN1CCN(S(=O)(=O)c2ccc(Nc3ccc(F)cc3)nc2)CC1`, -7%.
Consider `Cc1ccc(OCCNC(=O)CNC(=O)c2ccc(C)c(C)c2)cc1`, for which the activation is 16.2%.
For `Cc1ccc(C(=O)CSc2nnc(Cn3nnc4ccccc43)n2C)cc1` the value was 43.4%.
Take `COc1cc(NC(=O)c2cc([N+](=O)[O-])ccc2Br)ccc1NC(=O)c1ccco1`: the activation is 111% (active).
On to `Cc1nc(-c2ccc(Cl)cc2)sc1C(=O)CBr`, for which the activation was 75.1% (active).
For `CCOc1ccc(S(=O)(=O)Nc2ccc(C(=O)NCCCN3CCCC3=O)cc2)cc1` the value was 4.33%; for `CCCNC(=O)c1cnc(-c2ccccc2)nc1-c1ccccc1`, 23.9%; for `Cc1cc(NC(=O)CSc2nc3cc(Cl)ccc3c(=O)n2Cc2ccco2)no1`, 1.94%.
With `COc1ccccc1C(=O)NCCC(=O)NC(C)CCc1ccccc1` (centres undefined), the activation is 0.822%.
On to `Cc1ccc(CSCC(=O)N(C)CC(=O)Nc2ccc(C)cc2)cc1`, for which the activation is -77.8%.
For `COc1ccc2nc(SCc3ccccc3)nc(C)c2c1` the value was 68.9% (active).
For the molecule `O=C(C(=O)N1CCc2ccccc2C1)N1CCc2ccccc2C1`, the activation was 2.97%.
For `CCCc1cc(-c2nc(-c3ccc(C)cc3)cs2)ccn1` the value was 7.82%.
Take `CCOC(=O)C1=C(C)N=c2s/c(=C\C(=O)OC)c(=O)n2C1c1ccc(OC)cc1` (centres undefined): the activation was 61.6% (active).
Take `COc1cccc(/C=C/c2ccc3ccccc3n2)c1OC(C)=O`: the activation is -16.6%.
On to `CCCCOC(=O)c1[nH]c(C)c(C(=O)OC)c1C`, for which the activation was 52.3% (active).
As to `O=C(c1ccc(F)cc1)N1CCC(C(=O)N2CCN(S(=O)(=O)c3ccccc3Br)CC2)CC1`, the activation is -3.27%.
For `Cc1cccc(NC(=S)Nc2ccc(Br)cc2)c1` the value was 46.2%.
